Assay outcomes (PubChem BioAssay)
This is a sample that favours compounds with a hit; in the whole collection about 9.2% have one here.
SMN2 splice enh: SMN2 splice variant enhancement. actives 2.8% (n = 210,000). Potency, µM (highest dose often 46.1 µM), actives largely listed as activators. HEK293 SMN2-luciferase splicing reporter, luminescence, 30-36 h; further: nearly all actives have a fitted effect of over 55% in size
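HEK293 cells carry an SMN2 […]–luciferase reporter in which exon 7 inclusion puts luciferase in frame. Cells were plated 10-12 h before compound addition, then incubated 30-36 h at 37C. ONE-Glo luminescence was read; sodium butyrate at 4.5 mM final served as control.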
ELG1 genotox: inducers of genotoxicity in HEK293T ELG1-luciferase cells; HEK293T ELG1-luciferase reporter, luminescence, 16 h; Potency, µM (series often up to 46 µM), hits mostly activators; actives 1.3% (n = 330,000); AID 504466; further: nearly all actives have a fitted effect of over 60% in size
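HEK293T cells expressing luciferase-tagged ELG1 were exposed to compound or DMSO vehicle for 16 hr at 37 °C and 5% CO2. Luciferase activity was then measured with ONE-Glo after 30 min at room temperature.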
ELG1 DNA repair: blocks ELG1-dependent DNA repair in HEK293T cells; HEK293T ELG1-luciferase reporter, luminescence, 16 h; DNA damage induced by 5-fluorouridine; Potency, µM (doses to about 46.1 µM), hits mostly inhibitors; actives 2.3% (n = 330,000); AID 504467; further: nearly all actives have a fitted effect of over 55% in size
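HEK293T cells expressing luciferase-tagged ELG1 (2,000/well) received 5-Fluorouridine plus compound or DMSO for 16 hr at 37 °C. Luciferase was read by ONE-Glo luminescence after 30 min at room temperature.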
NPC1 prom act: activates the NPC1 promoter | actives 2.4% (n = 320,000) | Huh7 NPC1 promoter luciferase reporter, 24 h | Potency, µM (doses to about 9.22 µM), usual class: activators | AID 485313; further: nearly all actives have a fitted effect of over 60% in size
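Stable NPC1-promoter luciferase Huh7 line; cpd (DMSO) 24 h, 37 °C, 5% CO2; Amplite luciferase reagent 10 min RT; luminescence readout. qHTS format.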
Rab9 prom act: activators of Rab9 promoter; Huh7 Rab9 promoter-luciferase reporter, luminescence, 24 h; Potency, µM (top dose mostly 9.22 µM), most hits filed as activators; actives 2.8% (n = 320,000); AID 485297; further: nearly all actives have a fitted effect of over 60% in size
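Promoter activation is measured as luciferase luminescence in Huh7 cells stably transfected with a Rab9 promoter–luciferase construct, following 24 h compound exposure at 37 °C and 10 min reagent incubation at ambient temperature.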
FLuc modulator: firefly luciferase modulation, counter-screen for miR-21 project; P08659; purified FLuc, Km substrates, luminescence inhibition; Potency, µM (doses to about 57.5 µM), most hits filed as inhibitors; actives 6.9% (n = 360,000); further: nearly all actives have a fitted effect of over 55% in size
Target sequence (P08659 whole entry, looked up): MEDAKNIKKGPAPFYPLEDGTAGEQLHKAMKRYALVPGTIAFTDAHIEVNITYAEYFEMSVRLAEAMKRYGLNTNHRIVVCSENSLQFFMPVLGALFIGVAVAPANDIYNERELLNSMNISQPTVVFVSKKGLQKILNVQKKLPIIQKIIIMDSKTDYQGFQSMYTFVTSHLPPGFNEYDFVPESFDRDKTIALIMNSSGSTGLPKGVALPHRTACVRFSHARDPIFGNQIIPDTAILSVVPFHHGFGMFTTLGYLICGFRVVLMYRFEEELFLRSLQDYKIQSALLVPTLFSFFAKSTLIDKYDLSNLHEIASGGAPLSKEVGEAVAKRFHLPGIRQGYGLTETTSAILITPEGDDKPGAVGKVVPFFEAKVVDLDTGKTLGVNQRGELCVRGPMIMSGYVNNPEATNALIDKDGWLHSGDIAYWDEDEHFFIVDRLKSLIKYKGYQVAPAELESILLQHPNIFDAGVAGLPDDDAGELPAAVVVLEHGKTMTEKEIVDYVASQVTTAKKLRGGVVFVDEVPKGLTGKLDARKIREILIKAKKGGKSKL
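Purified P. pyralis luciferase (10nM final) with 10uM D-luciferin and 10uM ATP (Km levels) in 50mM Tris acetate pH 7.5, 10mM Mg acetate, 0.01% Tween-20, 0.05% BSA; qHTS 6-point titration, ~60 µM downward; luminescence read.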
Hits are given with their value; n = inactive; u = inconclusive; x = not tested or not shown; [ ] = another dose, or the depositor's remark. The call rests on the fitted dose curve; in most records, active means well fitted curve in the direction sought with a large enough effect; inconclusive means small, poorly fitted or top-dose-only effect, or another doubt; inactive means no such curve, though single readings can be large; an effect the other way counts as inactive or inconclusive.

SMILES	SMN2 splice enh	ELG1 genotox	ELG1 DNA repair	NPC1 prom act	Rab9 prom act	FLuc modulator
C=CCn1c(=NC(=O)c2cc(-c3cccs3)nc3ccccc23)sc2cc(S(N)(=O)=O)ccc21	u	n	18µM	n	n	n
C[C@@H](CO)NC(=O)c1ccc2c3n(nc2c1)-c1ccc(Cl)cc1CO3	x	7.3µM	u	1.41µM	2.82µM	3.01µM
CCC(=O)N1c2ccccc2C(N(C(=O)CC)c2ccccc2)CC1C (stereo not given)	x	23.1µM	u	n	n	n
Cc1occc1C(=O)Nc1nnc(C(F)(F)F)s1	n	n	n	n	n	n
Fc1cccc(/C=N/N=C/c2cccc(F)c2)c1	n	u	u	u	u	2.7µM
CCC(C)c1ccc(NC(=O)c2ccco2)cc1 (stereo not given)	x	0.58µM	u	0.141µM	0.316µM	0.426µM
Cc1cccc(C)c1OCC(O)CNC(C)c1ccccc1 (stereo not given)	x	n	n	n	n	n
O=C1c2ccccc2C(=O)N1Cc1cc(-c2ccccc2)no1	n	n	n	n	n	n
O=C(COc1cccc2c1CCN(Cc1ccc(Br)cc1)C2=O)NCc1ccco1	n	n	18µM	n	n	n
Cc1cc(OC(=O)c2ccc(C)c(C)c2)c([N+](=O)[O-])c(=O)[nH]1	x	n	n	n	n	n
COC(=O)c1sc2ccccc2c1-n1cccc1C(=O)C(=O)Nc1ccc(Cl)cc1	n	n	n	n	n	n
C=C(NC(=O)C(=C)NC(=O)c1csc(C2=NC3c4csc(n4)C4NC(=O)c5csc(n5)C([C@@](C)(O)C(C)O)NC(=O)C5CSC(=N5)/C(=C\C)NC(=O)C(C(C)O)NC(=O)c5csc(n5)[C@]3(CC2)NC(=O)C(C)NC(=O)C(=C)NC(=O)C(C)NC(=O)C(C(C)CC)NC2C=Cc3c(C(C)O)cc(nc3C2O)C(=O)OC4C)n1)C(N)=O (stereo not given in full)	x	u	5.17µM	n	n	n
CCOC(=O)C1CCN(C(=O)c2ccccc2NS(=O)(=O)c2ccc(F)cc2)CC1	n[1.84 µM]	n	n	n	n	n
COc1ccc2nc(NC(=O)Nc3cccc4ccccc34)sc2c1	u	n	u	n	u	u
COc1cccc(-c2nc(-c3ccc(NC(=O)c4cccnc4)cc3)no2)c1	n	n	n	u	n	u
Cc1ccc(NS(=O)(=O)c2cc(C(=O)Nc3cccc([N+](=O)[O-])c3)ccc2C)cc1	x	n	u	n	n	n
O=C(O)c1ccc(N/N=C/c2cccc3cccnc23)cc1	x	u	u	0.32µM	0.28µM	0.76µM
O=C(Nc1cccc(C(F)(F)F)c1)N1CC2CCCN2c2ccccc21 (stereo not given)	x	x	x	x	x	n
CC(C)(C)c1ccc(C(=O)NNC(=S)NC(=O)c2cccnc2)cc1	x	n	u	n	n	19µM
CCn1cc(Cl)c(C(=O)Nc2cccc(CN3CCOCC3)c2)n1	x	n	n	n	n	n
C/C(=N\Nc1nc(C)cc(C)n1)c1ccc(C)o1	x	n	n	n	n	n
CC(=O)Nc1ccc(NC(=O)c2ccco2)cc1	17.8µM	u	u	n	u	u
CCCCC(=O)N(c1ccc(C(=O)O)cc1)c1nc(-c2ccc(Cl)cc2)c(CC)s1	n	n	n	n	n	n
COCCCn1c(-c2cccc(Cl)c2)nc2c1c(=O)[nH]c(=O)n2Cc1ccccc1	x	n	u	n	n	n
O=S(=O)(Cc1cc(-c2ccccc2)no1)c1ccccc1	u	u	u	u	u	27µM
SMILES	SMN2 splice enh	ELG1 genotox	ELG1 DNA repair	NPC1 prom act	Rab9 prom act	FLuc modulator
Cc1ccc(/C=C(\C#N)c2nc3ccccc3c(=O)[nH]2)cc1	n	x	x	x	x	n
Oc1ccc(C2=NNC(c3ccc(O)cc3)=NN2)cc1	x	n	n	n	n	n
O=C(NCCCn1ccnc1)C(Cc1ccc([N+](=O)[O-])cc1)N1C(=O)c2ccccc2C1=O (stereo not given)	n	n	n	n	n	n
COc1ccc2c(c1)[nH]c1c(=O)n(Cc3ccco3)cnc12	u	18.4µM	u	u	u	n
Cn1c(=O)c2c(nc(NCc3cccnc3)n2Cc2ccc(Cl)cc2)n(C)c1=O	n	n	20.6µM	n	n	n
Cc1cccc(-c2nc3cc(NC(=O)C4CCCO4)ccc3o2)c1 (stereo not given)	1µM	1.2µM	u	0.32µM	0.28µM	0.85µM
O=C(Nc1ccccc1C(=O)NCc1cccnc1)c1cccc([N+](=O)[O-])c1	n	n	u	n	n	n
O=C(CCSc1ccc(Cl)cc1)c1ccco1	x	n	n	n	n[1.84 µM]	21.3µM
CN(C(=O)c1cccc(NC(=O)C2CCN(C(=O)OC(C)(C)C)CC2)c1)C1CCCCC1	x	n	23.1µM	x	x	x
COc1ccc(-c2nc(CN3CCN(c4ncnc5ccccc45)CC3)c(C)o2)c(OC)c1	x	n	7.3µM	n	n	n
COc1ccc(-c2csc3ncnc(N4CCN(CCO)CC4)c23)cc1	x	n	n	n	n	n
CCOc1ccccc1NC(=O)n1ncc2cc(Cl)ccc21	x	x	x	x	x	n
CC(=O)N(/N=C1\Sc2ccccc2C1=O)c1ccc(C)cc1C	n	14.6µM	u	u	n	16.9µM
CCN(CC(=O)Nc1c(F)cccc1F)C(=O)/C=C/c1ccc2ccccc2n1	x	n	n	n	n	n
CC1=NC(=O)C(N=Nc2ccccc2C(=O)O)N1c1ccccc1 (stereo not given)	n	n	n	n	n	15.1µM
CCc1ccc(/C=C2/SC(=S)N(CCC(=O)Nc3cccnc3)C2=O)cc1	x	n	n	n	n	0.85µM
Cc1ccc(NC(=O)c2ccc3c(c2)OCO3)cc1Cl	x	u	u	0.56µM	0.79µM	2.7µM
Cn1c(C(=O)NCc2ccc3c(c2)OCO3)cc2sccc21	n	n	n	n	n	n
COc1ccc(-n2c(/C=C(\C)O)nc(=O)c3c(C)cc(C)nc32)cc1	n	n	8.2µM	n	n	n
CC(C)C(=O)Nc1ccc(-c2nc3cccnc3o2)cc1	4.5µM	u	u	0.56µM	0.5µM	2.7µM
N#C/C(=C/C=C/c1ccccc1)C(=O)Nc1ccccc1	n	n	5.8µM	n	n	n
COc1ccc(-n2cccc2C=O)cc1	n	n	n	n	n	n
C(=C\c1ccc2ccccc2n1)/c1ccccc1	x	u	u	2.82µM	0.501µM	0.0757µM
O=C(c1ccccc1)c1ccc(Cn2cc(-c3ccccc3)nn2)cc1	x	u	u	n	n	13.5µM
COc1cc2c3cc1Oc1c(OC)c(OC)cc4c1[C@@H](Cc1ccc(O)c(c1)Oc1ccc(cc1)C[C@@H]3N(C)CC2)CN(C)C4	n[9.22 µM]	x	x	x	x	x
COc1ccccc1N1CCN(C(=O)CSc2nc(-c3ccc(C(C)C)cc3)no2)CC1	x	x	x	x	x	2.1µM
Cc1nnc(NC(=O)c2ccco2)s1	n	n	u	n	n	n
Cc1ccccc1C(=O)OCC(=O)Nc1cccc(S(=O)(=O)NC2=NCCC2)c1	x	n	n	x	x	x
COC(=O)CCN1CCN(S(=O)(=O)c2ccc3c(c2)OCCO3)CC1	x	n	n	n	n	x
Cc1ccc(CN2C(=O)N/C(=C\c3ccc(N4CCOCC4)cc3)C2=O)cc1	u	n	u	n	n	n
